For 4 molecules, inhibition results are on record in ChEMBL document CHEMBL1961873, “Compounds: GSK PKIS; Assays: Nanosyn kinase panel” (2012).

Test [1] deals with T1, Ephrin type-B receptor 2 (Homo sapiens) (UniProt P29323).
T1 sequence (whole entry): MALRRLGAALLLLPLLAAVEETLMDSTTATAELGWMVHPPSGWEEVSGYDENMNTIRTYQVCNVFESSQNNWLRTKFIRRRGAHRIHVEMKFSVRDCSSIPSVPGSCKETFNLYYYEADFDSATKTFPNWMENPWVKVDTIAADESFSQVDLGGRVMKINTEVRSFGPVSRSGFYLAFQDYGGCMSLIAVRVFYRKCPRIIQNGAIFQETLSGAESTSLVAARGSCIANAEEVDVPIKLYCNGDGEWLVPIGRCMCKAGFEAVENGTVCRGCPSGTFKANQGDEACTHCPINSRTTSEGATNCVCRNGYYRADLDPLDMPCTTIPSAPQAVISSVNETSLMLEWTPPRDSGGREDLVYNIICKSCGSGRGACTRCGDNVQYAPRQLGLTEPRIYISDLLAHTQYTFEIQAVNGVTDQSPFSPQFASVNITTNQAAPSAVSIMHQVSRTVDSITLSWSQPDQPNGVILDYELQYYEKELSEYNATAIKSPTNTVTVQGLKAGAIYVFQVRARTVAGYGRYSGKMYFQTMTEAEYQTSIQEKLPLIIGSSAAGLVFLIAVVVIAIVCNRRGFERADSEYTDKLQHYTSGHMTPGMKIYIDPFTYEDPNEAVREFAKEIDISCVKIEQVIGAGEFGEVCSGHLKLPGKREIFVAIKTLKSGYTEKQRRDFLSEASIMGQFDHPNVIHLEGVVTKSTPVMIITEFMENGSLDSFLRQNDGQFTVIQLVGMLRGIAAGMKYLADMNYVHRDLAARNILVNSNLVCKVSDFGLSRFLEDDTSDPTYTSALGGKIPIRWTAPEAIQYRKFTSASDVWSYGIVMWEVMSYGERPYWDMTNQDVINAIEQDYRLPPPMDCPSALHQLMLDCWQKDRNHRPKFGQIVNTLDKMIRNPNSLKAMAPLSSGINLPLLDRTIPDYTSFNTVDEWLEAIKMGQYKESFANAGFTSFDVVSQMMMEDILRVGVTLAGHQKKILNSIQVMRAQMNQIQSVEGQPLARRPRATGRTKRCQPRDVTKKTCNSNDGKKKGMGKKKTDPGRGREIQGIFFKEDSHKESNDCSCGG
To be noted: at 1 µM.

The target in test [2] is T2, Ephrin type-B receptor 3 (Homo sapiens) (UniProt P54753).
T2 sequence (whole entry): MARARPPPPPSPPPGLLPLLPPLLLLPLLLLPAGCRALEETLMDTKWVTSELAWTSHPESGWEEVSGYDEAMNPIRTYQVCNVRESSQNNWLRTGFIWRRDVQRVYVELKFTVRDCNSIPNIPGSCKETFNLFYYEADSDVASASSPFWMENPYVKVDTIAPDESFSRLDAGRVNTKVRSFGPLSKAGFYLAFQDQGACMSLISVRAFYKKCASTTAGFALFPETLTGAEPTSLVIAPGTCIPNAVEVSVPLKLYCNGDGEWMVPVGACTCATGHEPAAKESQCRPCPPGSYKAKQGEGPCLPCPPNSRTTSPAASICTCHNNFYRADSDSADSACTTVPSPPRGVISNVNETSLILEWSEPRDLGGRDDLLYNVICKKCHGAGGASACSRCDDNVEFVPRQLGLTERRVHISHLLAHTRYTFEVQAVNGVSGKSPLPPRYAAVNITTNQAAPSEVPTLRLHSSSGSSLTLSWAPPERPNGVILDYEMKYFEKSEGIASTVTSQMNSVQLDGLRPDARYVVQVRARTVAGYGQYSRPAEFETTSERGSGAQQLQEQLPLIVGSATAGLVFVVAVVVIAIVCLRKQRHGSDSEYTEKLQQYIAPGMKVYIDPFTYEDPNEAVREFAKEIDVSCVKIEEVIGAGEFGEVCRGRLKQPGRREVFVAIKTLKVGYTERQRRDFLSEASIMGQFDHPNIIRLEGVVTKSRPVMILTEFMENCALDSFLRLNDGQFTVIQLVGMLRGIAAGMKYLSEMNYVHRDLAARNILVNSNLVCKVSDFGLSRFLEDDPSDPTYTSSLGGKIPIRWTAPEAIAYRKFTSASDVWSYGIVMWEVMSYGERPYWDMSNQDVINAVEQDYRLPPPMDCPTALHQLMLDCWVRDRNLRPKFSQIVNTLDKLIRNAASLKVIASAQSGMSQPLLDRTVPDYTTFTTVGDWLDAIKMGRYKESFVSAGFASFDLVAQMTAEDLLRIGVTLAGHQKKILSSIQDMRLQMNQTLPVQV
To be noted: at 0.1 µM.

Test [3] deals with T2, Ephrin type-B receptor 3 (Homo sapiens). The settings on record: at 1 µM.
For test [4], the target named is T3, Ephrin type-B receptor 4 (Homo sapiens) (UniProt P54760).
T3 sequence (whole entry): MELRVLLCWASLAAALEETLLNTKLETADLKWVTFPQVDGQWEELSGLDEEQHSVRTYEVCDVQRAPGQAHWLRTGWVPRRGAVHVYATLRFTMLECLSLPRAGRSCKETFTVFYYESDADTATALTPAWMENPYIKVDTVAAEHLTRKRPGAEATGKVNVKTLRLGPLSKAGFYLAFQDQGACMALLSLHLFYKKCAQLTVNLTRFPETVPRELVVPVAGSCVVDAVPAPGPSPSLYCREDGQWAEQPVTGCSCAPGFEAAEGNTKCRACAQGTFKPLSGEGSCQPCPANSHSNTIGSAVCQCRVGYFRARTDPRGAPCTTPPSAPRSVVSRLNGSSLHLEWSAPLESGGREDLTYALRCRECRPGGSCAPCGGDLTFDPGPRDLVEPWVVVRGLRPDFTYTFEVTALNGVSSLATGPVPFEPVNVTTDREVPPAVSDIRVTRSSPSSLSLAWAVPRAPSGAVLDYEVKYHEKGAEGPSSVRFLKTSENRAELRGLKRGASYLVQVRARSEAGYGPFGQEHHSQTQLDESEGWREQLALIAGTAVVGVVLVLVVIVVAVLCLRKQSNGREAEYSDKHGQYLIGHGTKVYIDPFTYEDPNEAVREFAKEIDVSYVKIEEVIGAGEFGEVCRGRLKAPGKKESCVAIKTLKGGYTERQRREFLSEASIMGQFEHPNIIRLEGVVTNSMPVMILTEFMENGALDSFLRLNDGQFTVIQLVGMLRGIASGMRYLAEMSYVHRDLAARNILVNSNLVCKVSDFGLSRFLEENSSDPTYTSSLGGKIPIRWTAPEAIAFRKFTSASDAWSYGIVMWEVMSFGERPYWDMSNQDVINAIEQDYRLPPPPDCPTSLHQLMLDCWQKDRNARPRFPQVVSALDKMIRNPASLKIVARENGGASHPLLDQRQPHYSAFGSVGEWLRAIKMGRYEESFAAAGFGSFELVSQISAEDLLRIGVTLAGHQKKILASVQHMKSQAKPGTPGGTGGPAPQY
To be noted: at 0.1 µM.

In test [5] the target is T3, Ephrin type-B receptor 4 (Homo sapiens). The settings on record: at 1 µM.
The target in test [6] is Receptor tyrosine-protein kinase erbB-2 (Homo sapiens) (UniProt P04626). To be noted: at 0.1 µM.
Receptor tyrosine-protein kinase erbB-2 (Homo sapiens), sequence (P04626 whole entry): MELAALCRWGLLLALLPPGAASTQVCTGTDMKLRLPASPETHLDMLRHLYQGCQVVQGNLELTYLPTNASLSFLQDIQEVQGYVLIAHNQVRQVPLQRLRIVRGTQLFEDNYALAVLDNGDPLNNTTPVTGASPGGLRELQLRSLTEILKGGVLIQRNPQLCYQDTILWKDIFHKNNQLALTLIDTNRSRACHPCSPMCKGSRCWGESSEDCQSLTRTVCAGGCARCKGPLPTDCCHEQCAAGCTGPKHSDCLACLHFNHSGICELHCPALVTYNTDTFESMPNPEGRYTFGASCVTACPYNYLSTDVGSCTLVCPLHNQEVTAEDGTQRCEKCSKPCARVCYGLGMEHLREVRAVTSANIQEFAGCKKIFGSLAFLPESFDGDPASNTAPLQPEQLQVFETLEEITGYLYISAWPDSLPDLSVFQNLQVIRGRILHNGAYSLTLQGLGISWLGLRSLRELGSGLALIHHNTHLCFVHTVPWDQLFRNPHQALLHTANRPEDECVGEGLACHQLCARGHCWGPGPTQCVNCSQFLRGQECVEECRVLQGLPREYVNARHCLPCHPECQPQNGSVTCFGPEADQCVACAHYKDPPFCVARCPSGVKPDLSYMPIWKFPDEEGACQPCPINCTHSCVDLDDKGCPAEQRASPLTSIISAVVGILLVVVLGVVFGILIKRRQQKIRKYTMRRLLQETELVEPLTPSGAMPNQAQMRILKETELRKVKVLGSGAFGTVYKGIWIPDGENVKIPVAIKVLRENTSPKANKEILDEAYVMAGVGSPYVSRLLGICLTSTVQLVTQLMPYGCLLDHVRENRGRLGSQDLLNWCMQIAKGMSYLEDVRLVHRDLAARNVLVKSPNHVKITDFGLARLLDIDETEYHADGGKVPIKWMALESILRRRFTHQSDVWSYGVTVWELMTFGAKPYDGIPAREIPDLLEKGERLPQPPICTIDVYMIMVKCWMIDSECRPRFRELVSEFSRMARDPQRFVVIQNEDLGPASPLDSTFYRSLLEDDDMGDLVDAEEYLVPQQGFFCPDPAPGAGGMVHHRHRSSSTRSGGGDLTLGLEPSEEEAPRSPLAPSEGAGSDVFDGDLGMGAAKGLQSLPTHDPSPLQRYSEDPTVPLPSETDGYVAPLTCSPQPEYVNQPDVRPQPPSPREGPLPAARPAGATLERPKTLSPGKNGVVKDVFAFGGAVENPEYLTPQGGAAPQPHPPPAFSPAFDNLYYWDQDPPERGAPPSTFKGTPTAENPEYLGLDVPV
Test [7] has the same target. To be noted: at 1 µM.
Test [8] addresses Receptor tyrosine-protein kinase erbB-4 (Homo sapiens) (UniProt Q15303). To be noted: at 0.1 µM.
For test [9] the target is unchanged. To be noted: at 1 µM.
Test [10] has as its target Tyrosine-protein kinase Fer (Homo sapiens) (UniProt P16591). To be noted: at 0.1 µM.
For test [11] the target is unchanged. To be noted: at 1 µM.
Test [12] concerns the target Tyrosine-protein kinase Fes/Fps (Homo sapiens) (UniProt P07332). The settings on record: at 0.1 µM.
The target is the same in test [13]. To be noted: at 1 µM.
The target in test [14] is Fibroblast growth factor receptor 1 (Homo sapiens) (UniProt P11362). To be noted: at 0.1 µM.
The target is the same in test [15]. The settings on record: at 1 µM.
The target of test [16] is Fibroblast growth factor receptor 2 (Homo sapiens) (UniProt P21802). The settings on record: at 0.1 µM.
Fibroblast growth factor receptor 2 (Homo sapiens), sequence (P21802 22-821 limits assumed): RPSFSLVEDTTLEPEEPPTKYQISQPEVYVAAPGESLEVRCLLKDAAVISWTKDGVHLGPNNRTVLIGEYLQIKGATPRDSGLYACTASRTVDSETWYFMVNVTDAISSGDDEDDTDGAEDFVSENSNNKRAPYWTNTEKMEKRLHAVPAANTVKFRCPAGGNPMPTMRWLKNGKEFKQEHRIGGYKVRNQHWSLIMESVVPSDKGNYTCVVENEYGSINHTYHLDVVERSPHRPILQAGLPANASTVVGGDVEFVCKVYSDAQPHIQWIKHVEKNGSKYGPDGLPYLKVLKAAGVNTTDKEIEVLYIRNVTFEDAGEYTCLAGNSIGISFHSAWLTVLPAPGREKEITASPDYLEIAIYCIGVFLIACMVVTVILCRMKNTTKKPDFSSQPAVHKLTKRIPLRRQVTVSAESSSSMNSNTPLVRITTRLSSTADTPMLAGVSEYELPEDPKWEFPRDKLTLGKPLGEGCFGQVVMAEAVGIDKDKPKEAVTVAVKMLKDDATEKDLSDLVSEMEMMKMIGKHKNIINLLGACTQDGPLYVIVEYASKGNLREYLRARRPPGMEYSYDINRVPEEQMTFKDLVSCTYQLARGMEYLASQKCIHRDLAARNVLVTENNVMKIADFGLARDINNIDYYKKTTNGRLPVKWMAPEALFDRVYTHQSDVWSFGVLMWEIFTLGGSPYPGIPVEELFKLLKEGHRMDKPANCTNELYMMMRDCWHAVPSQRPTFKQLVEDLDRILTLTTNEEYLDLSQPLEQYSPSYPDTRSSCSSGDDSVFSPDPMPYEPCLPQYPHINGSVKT
For test [17] the target is unchanged. The settings on record: at 1 µM.
Test [18] addresses Fibroblast growth factor receptor 3 (Homo sapiens) (UniProt P22607). To be noted: at 0.1 µM.
Test [19] has the same target. The settings on record: at 1 µM.
Test [20] addresses Fibroblast growth factor receptor 4 (Homo sapiens) (UniProt P22455). To be noted: at 0.1 µM.

Fibroblast growth factor receptor 4 (Homo sapiens), sequence (P22455 22-802 limits assumed): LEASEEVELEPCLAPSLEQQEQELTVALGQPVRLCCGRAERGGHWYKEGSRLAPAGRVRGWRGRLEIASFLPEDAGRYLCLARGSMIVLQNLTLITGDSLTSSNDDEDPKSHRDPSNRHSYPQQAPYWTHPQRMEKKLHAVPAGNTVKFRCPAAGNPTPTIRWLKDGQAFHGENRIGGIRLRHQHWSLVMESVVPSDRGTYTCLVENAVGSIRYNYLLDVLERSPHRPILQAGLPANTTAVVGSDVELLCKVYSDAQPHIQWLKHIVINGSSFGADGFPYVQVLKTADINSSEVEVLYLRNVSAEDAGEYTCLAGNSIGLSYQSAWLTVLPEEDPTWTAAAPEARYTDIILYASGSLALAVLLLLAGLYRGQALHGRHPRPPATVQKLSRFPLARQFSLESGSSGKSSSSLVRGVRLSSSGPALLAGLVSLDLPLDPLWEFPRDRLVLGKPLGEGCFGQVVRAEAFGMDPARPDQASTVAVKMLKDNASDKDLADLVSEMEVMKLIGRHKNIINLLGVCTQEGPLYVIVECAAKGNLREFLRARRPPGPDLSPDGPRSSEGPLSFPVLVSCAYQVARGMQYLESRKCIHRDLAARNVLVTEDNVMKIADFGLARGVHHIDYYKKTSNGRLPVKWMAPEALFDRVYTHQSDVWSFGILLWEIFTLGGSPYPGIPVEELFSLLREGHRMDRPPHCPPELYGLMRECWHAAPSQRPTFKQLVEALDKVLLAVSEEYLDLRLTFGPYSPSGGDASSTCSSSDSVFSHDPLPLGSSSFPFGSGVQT
Tyrosine-protein kinase Fer (Homo sapiens), sequence (P16591 whole entry, looked up): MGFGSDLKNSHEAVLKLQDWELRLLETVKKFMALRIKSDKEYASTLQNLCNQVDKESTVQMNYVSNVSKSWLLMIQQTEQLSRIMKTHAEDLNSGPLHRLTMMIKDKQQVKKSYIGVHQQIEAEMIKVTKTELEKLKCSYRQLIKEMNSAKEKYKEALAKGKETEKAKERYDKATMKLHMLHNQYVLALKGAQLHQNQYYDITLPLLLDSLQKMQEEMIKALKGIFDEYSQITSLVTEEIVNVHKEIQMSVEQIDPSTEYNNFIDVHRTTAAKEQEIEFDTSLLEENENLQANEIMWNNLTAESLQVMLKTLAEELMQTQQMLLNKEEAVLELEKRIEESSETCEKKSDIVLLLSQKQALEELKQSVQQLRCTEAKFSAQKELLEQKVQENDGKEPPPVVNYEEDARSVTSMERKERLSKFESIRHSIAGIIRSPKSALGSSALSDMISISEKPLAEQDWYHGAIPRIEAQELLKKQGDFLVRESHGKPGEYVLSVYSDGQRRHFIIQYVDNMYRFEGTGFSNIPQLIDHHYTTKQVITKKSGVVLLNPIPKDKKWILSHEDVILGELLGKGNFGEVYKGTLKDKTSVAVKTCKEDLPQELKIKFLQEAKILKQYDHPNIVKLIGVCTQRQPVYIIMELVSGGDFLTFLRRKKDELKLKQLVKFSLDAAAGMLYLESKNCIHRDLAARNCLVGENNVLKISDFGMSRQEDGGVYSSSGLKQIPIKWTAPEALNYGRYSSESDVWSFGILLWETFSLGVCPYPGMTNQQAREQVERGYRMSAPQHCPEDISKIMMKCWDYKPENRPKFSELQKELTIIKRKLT
Receptor tyrosine-protein kinase erbB-4 (Homo sapiens), sequence (Q15303 whole entry): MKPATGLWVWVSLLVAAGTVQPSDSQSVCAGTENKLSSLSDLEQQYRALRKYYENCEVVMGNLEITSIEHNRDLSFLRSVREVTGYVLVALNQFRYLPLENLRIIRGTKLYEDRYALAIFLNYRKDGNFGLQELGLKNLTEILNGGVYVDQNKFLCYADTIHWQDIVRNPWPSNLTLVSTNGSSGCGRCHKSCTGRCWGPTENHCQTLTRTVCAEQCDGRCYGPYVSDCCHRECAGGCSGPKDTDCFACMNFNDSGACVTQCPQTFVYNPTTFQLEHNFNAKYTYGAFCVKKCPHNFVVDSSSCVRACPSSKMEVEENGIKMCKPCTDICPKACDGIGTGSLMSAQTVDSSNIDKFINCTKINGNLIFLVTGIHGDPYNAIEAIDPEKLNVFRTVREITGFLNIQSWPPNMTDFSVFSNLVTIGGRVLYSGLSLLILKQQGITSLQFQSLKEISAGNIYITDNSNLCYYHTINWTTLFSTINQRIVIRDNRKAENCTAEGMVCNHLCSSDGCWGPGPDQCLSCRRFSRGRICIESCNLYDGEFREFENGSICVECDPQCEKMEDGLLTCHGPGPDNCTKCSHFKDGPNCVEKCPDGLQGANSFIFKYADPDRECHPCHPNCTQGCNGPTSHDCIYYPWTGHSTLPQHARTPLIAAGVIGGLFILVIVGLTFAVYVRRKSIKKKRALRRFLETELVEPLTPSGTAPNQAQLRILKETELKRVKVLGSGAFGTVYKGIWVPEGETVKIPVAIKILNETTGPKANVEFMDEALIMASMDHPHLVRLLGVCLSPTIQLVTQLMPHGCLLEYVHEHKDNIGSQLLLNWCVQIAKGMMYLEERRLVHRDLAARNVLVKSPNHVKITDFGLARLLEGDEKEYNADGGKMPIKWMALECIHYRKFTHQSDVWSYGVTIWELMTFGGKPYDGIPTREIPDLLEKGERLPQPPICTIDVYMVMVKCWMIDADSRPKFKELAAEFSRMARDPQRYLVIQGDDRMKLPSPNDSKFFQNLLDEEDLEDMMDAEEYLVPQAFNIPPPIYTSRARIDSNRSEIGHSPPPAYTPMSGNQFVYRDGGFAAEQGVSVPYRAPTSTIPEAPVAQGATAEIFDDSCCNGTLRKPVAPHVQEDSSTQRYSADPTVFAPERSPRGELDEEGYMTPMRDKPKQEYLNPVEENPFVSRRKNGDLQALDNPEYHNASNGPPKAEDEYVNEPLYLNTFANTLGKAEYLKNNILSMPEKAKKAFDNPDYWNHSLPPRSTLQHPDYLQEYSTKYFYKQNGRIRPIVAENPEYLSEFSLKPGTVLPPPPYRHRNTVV

Consider `COC(=O)Nc1nc2cc(Oc3ccc(NC(=O)Nc4ccccc4)cc3)ccc2[nH]1`, for which the inhibition – broadly, the drop in the measured response relative to a control, in per cent – is 4.12% in test [1]; 3.87% in test [2]; 1.72% in [3]; 0.78% in [4]; 0.42% in test [5]; 3.5% in test [6]. In addition, the inhibition is 3.12% in test [7]; 7.18% in test [8]; 7.92% in test [9]; 2.73% in test [10]; 3.19% in test [11]; 1.46% in test [12]. Besides, the inhibition is 1.32% in test [13]; -5.22% in test [14]; 1.47% in [15]; 1.69% in test [16]; 4.03% in test [17]; 5.75% in test [18]. For the same molecule, the inhibition in test [19] amounted to 3.54%; in test [20], 0.83%.

For the molecule `COc1cc2c(cc1Nc1nc(Nc3cccc(F)c3C(N)=O)c3cc[nH]c3n1)N(C(=O)CN1CCN(C(C)C)CC1)CC2`, the inhibition in test [1] was determined as 3.39%; in test [2] it was 1.98%; in test [3], 0.18%; in test [4], 1.3%; in [5], 2.98%; in [6] it was 2.36%. For the same molecule, the inhibition was determined as 3.48% in [7]; 16.9% in test [8]; 59.7% in [9]; 8% in [10]; 53.2% in [11]; 14% in test [12]. In addition, the inhibition was found to be 59.2% in test [13]; 11.4% in test [14]; 2.78% in [15]; 5.89% in test [16]; 0.93% in test [17]; 7.88% in test [18]. Further, the inhibition is 3.19% in [19] and 1.09% in test [20].

Regarding `CNC(=O)c1cncc(/C=C/c2ccccc2C)c1`, the inhibition was found to be 19.7% in test [1]; 5.82% in test [2]; 4.91% in [3]; 1.77% in test [4]; 9.19% in test [5]; 2.44% in [6]. In addition, the inhibition in test [7] was 6.67%; in test [8] it was 13.2%; in test [9] it was 14.8%; in [10], 4.15%; in [11] it was 4.88%; in test [12] it was 2.38%. Besides, the inhibition worked out at 1.6% in test [13]; 4.11% in test [14]; 3.14% in [15]; 2.42% in [16]; 4.95% in [17]; 6.04% in test [18]. For the same molecule, the values for the inhibition in [19] and in test [20] were 4.39% and 0.55%, respectively.

In the case of `Cc1cc(O)cc(C)c1/C=C/c1cncc(C(N)=O)c1`, the inhibition in [1] worked out at 56.7%; in test [2], 5.06%; in test [3] it was 9.99%; in test [4], 9.23%; in [5], 46.1%; in [6], 5.08%. Further, the inhibition in test [7] was -0.51%; in test [8], 12.7%; in test [9], 14.4%; in [10], 2%; in test [11], 1.87%; in [12], 1.69%. In addition, the inhibition was determined as 1.94% in [13]; 2.16% in [14]; 7.91% in test [15]; 2.08% in test [16]; 7.34% in [17]; 4.56% in test [18]. The inhibition in test [19] was 4.79%; in [20], -4.55%.
